What all share (format): functional
Experiment [1] has as its target Solute carrier family 2, facilitated glucose transporter member 1 (Homo sapiens) (UniProt P11166). Put plainly: ST_JUDE_LEISH: Cytotoxicity at 2uM final concentration against transgenic Leishmania Mexicana promastigotes LmGLUT1 that are glucose transport deficient and complemented with the human glucose transporter GLUT1. Activity is measured by DNA content using SYBR green in vitro.

The target in experiment [2] is Hexose transporter 1 (Plasmodium falciparum) (UniProt O97467). The experiment in a line: ST_JUDE_LEISH: Cytotoxicity at 2uM final concentration against transgenic Leishmania Mexicana promastigotes LmPfHT that are glucose transport deficient and complemented with the Plasmodium falciparum hexose transporter. Activity is measured by DNA content using SYBR green in vitro.

Experiment [3] addresses Glucose transporter (Leishmania mexicana) (UniProt O61059). Put plainly: ST_JUDE_LEISH: Cytotoxicity at 2uM final concentration against transgenic Leishmania Mexicana promastigotes LmGT2 that are glucose transport deficient and complemented with the L. Mexicana glucose transporter 2. Activity is measured by DNA content using SYBR green in vitro.

These results are taken from ChEMBL document CHEMBL3433997, “St. Jude Leishmania screening dataset” (2016).

Structures are written as SMILES.

Chain of Solute carrier family 2, facilitated glucose transporter member 1 (Homo sapiens) (P11166 whole entry): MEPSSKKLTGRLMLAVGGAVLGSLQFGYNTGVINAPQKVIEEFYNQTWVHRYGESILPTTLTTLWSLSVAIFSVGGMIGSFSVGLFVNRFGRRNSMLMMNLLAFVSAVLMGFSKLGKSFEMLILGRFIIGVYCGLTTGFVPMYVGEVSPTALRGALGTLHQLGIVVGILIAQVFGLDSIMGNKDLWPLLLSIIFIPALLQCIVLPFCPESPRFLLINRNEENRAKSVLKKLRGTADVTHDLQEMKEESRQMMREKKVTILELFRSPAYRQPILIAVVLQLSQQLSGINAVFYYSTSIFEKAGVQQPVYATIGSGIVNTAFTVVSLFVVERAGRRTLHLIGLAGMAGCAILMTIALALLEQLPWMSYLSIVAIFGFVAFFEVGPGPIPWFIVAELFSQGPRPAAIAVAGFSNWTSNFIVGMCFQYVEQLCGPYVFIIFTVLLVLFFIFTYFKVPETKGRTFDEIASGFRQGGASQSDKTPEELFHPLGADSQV

On to `Cc1cc(N[C@@H](CC(C)C)C(=O)Nc2ccccc2)nc(NCCc2ccccc2)n1`, for which the inhibition (usually the drop in the measured response relative to a control, in per cent) came to 3.68% in experiment [1], 2.93% in experiment [2] and 0.92% in experiment [3].
For `CCCNCc1ccc(-c2ccc(CN(CCOC)C(=O)c3cscn3)cc2)nc1`, the inhibition in experiment [1] was 1.92%; in experiment [2] it was 1.83%; in experiment [3], 2.19%.
On to `O=C(Nc1ccc(OC2CCN(Cc3ccc(F)cc3)CC2)c(Cl)c1)c1ccoc1`, for which the inhibition in experiment [1] was 2.65%; in experiment [2], 2.09%; in experiment [3], 3.99%.
On the same counts, the results for `Fc1cccc(COc2ccc(Nc3ncnc4sc(C#C[C@H]5CC[C@H](CNCC(F)(F)F)N5)cc34)cc2Cl)c1` are 1.63%, 1.52% and 1.3%.
For `CCC(ON1C(N)=NC(N)=NC1(C)C)c1ccccc1` (centres undefined) the same measures were -1.61%, -0.45% and -3.19%.
For `COc1ccc(OCCn2cc(C(=O)c3ccco3)c3ccccc32)cc1` the same measures were 3.1%, 1.5% and 2.42%.
Turning to `O=C(C=Cc1ccc(Cl)c(Cl)c1)NCCCCCN1CCC(CCNC(=O)c2sc3ccccc3c2Cl)CC1`, the inhibition in experiment [1] was 11.5%; in experiment [2], 9.43%; in experiment [3] it was 8.75%.
Turning to `Cn1c(N)cc(-c2cccc(I)c2)c2c(=O)nc(N)nc1-2`, the results for the inhibition in experiment [1], in experiment [2] and in experiment [3] were 4.12%, 4.5% and 2.89%, respectively.
On the same counts, the results for `O=C(NCCCN1CCOCC1)c1csc(Nc2ccc(Cl)c(Cl)c2)n1` are 0.69%, 0.58% and 0.12%.
For `c1cncc(-c2cccc(CNc3nccc(Nc4ccc(OCCN5CCOCC5)cc4)n3)c2)c1` the same measures were 0.48%, 1% and 0.07%.
On the same counts, the results for `CCCCCN1CCCCC(NS(=O)(=O)c2ccc(C(=O)Nc3cccc(C(F)(F)F)c3)cc2)C1` (centres undefined) are 6.68%, 5.05% and 3.25%.
Take `CCCN1CCN(c2ccc(NS(=O)(=O)c3ccc(C(=O)Nc4ccc(Cl)cc4)cc3)cc2)CC1`: the inhibition in experiment [1] was 0.49%; in experiment [2] it was 0.84%; in experiment [3], -2.28%.
Take `O=[N+]([O-])c1cccc(CNC2CCN(Cc3ccc(C(F)(F)F)cc3)CC2)c1`: the inhibition in experiment [1] was 2.18%; in experiment [2], 2.08%; in experiment [3] it was 3.71%.
For `CC1(C)OC[C@]2(C)[C@@H](CC[C@]3(C)C4=CC(=O)CCC4CC[C@@H]23)O1` (some centres undefined) the same measures were 0.57%, 1.6% and 2.59%.
On the same counts, the results for `COc1ccc(-c2ccc(NC(=O)c3cccc(Cl)c3)cc2)cc1CN(C)CCO` are 1.99%, 0.94% and -1.71%.
For `O=C(Nc1ccc(-n2ccc(C(F)(F)F)n2)cc1)c1cccs1` the same measures were 0.18%, 0.85% and 0.42%.
Regarding `COc1ccc(Nc2ccnc3cc(-c4ccccn4)ccc23)cc1OC`, the inhibition was 1.2% in experiment [1], 0.73% in experiment [2] and -0.54% in experiment [3].
On to `CCOc1cc(CC)ccc1C1CCN(CCN2CCC(NC(=O)c3ccc(-c4ccc(C(C)=O)cc4)cc3)CC2)CC1`, for which the inhibition in experiment [1] is 1.17%; in experiment [2], 1.9%; in experiment [3], 1.24%.
On the same counts, the results for `CC(C)(C)NCc1cc(Nc2ccnc3cc(Cl)ccc23)ccc1F` are 7.77%, 8.36% and 9.71%.
On the same counts, the results for `O=C(NCCCN1CCCCC1)c1ccc(Nc2nccc(Nc3ccc(Oc4ccccc4)cc3)n2)cc1` are 10.4%, 8.47% and 7.37%.
For `CCOc1ccc2c(=NN=Cc3cccc(Cl)c3)cc(C)[nH]c2c1` the same measures were 8.03%, 6.27% and 16%.
Regarding `Cc1nnc2c(NC(=O)/C=C/c3ccc(OC(F)(F)F)cc3)cc3cc(Cl)ccc3n12`, the results for the inhibition in experiment [1], in experiment [2] and in experiment [3] were 0.28%, 0.28% and 0.55%, respectively.
As to `COc1ccccc1N1CCN(Cc2c(O)ccc3cc(Br)ccc23)CC1`, the inhibition turned out to be 5.54% in experiment [1], 4.31% in experiment [2] and 6.16% in experiment [3].
For `Cc1c(-c2cccc(CNCCc3ccc(Cl)cc3)c2)cnc(N)c1C` the same measures were -3.87%, -2.81% and -1.41%.
For the compound `Cn1nc(-c2ccc(CN[C@@H]3CCc4ccc(O)cc43)cc2)c2cnc(NC3CCCC3)nc21`, the inhibition in experiment [1] is 0.66%; in experiment [2], -1.03%; in experiment [3], -0.55%.
For `CCOC(=O)C1=C(C)N=c2sc(=Cc3ccccc3O)c(=O)n2C1c1ccc(OC)c2ccccc12` (centres undefined) the same measures were -1.25%, -0.06% and -1.57%.
For `COC(=O)c1cccc(CNCc2ccc(-c3ccc(-c4nc5ccccc5[nH]4)s3)cc2)c1` the same measures were 9.31%, 9.04% and 9.28%.
For `Clc1cc(Cl)c2cc(CN[C@H]3CCC[C@@H]3CNc3nc4ccccc4[nH]3)[nH]c2c1` the same measures were 0.55%, 1.94% and 2.36%.
